Results taken from PubChem BioAssay (EPA / NIEHS).
Some compounds were tested as several samples or in several runs, with calls that do not always agree. Active and inactive are the calls of the source. The calls were made as follows: active = hit-call score of the fitted dose curve at least 0.9, where 1 is the maximum; inactive = score below 0.9.

The compounds below were run on Cyclin D1 (CCND1), CCND1 (gene 595) (assay: LTEA_HepaRG_CCND1: Life Technologies and Expression Analysis (LTEA) Assay for Cyclin D1 (CCND1) using HepaRG (AID 2283451;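 as to AC50: TaqMan qRT-PCR transcript level normalised to ACTB GAPDH and POLR2A housekeeping genes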)). Settings: mRNA level, 48 h; actives raise or lower the signal.
Procedure: LTEA_HepaRG is a cell based, multiplexed-readout assay that uses HepaRG, a human liver cell line, with measurements taken at 48 hours after chemical dosing on a 96-well plate.LTEA_HepaRG_CCND1 is one of 102 assay component(s) measured in the LTEA HepaRG cell culture assay. It is a marker of Cell proliferation, survival, death.Data from the assay component LTEA_HepaRG_CCND1 was analyzed into 1 endpoint. This assay endpoint, LTEA_HepaRG_CCND1, was analyzed with bidirectional fitting relative to DMSO as the negative control and baseline of activity. Using a type of inducible reporter, measures of mRNA induction for gain or loss-of-signal activity can be used to understand regulation of transcription factor activity. To generalize the intended target to other relatable targets, this assay endpoint is annotated to the cell cycle intended target family, where the subfamily is Cell proliferation, survival, death.
A total of 1060 chemcials from the ToxCast library were tested in eight-point concentration-response experiments. Cell culture and cytotoxicity assays were conducted at Thermo Fisher Scientific's Custom Services facility (Madison, WI). A single lot of human HepaRG cells (Thermo Fisher Scientific, Frederick, MD) was used for the cell culture experiments. 96-well format collagen type I coated plates of human HepaRG cells were prepared using established methods. Briefly, cryopreserved HepaRG cells were thawed, plated at a density of approximately 100,000 cells/well in HepaRG Thaw, Plate, and General Purpose media (HPRG770, Thermo Fisher Scientific), and incubated for 48 hours. 0.5% DMSO was selected as vehicle control to balance the requisite need of DMSO in HepaRG cultures to maintain differentiation (for example, baseline metabolism, proportions of hepatocytes vs. cholangiocytes), while enabling further hepatic receptor pathway activation (for example, PXR and CAR) in response to chemical exposure. 48 hours after plating, the culture medium was replaced with HepaRG Serum-Free Incudtion Media. Cells were exposed to each test chemical in duplicate and maintained in CO2 incubators for another 48 hours. Chemical plates were thawed to room temperature and 200x concentrations of treatment groups were prepared. 8-point conentration-reponse curves were made with the highest exposure at 100 uM, followed by half-log dilutions, all in 0.5% DMSO. Each test plate contained variouse controls, induction positive controls (1mM phenobarbital), cytotoxicity positive controls ([…] aflatoxin B1), vehicle controls (0.5% DMSO), and total lysis controls (0.5% DMSO). Cell morphology images were taken using an Essen IncuCyte FLR automated microscope, with six 96-well plates imaged in about 24 minutes. Images were captured and exported and JPEG files. Spent culture media was transfered to black-well plates for the LDH assay, and remaining media was sorted at -80 C for later use. Cells were treated with RLT buffer and frozen until shipped for gene expression analysis. Total RNA was isolated from the cell suspension in 75 uL of Buffer RLT (Qiagen, Germantown, MD 20874) by Quintiles/Expression Analysis (Durham, NC) using a custom isolation procedure. Total RNA from each plate well was transferred to a preamplification plate. Fluidigm's 96.96 Dynamic ArrayTM (Fluidigm, Amsterdam, the Netherlands) technology was used for gene expression analyses by quantitative reverse transcription polymerase chain reaction (qRT-PCR, performed by Quintiles/Expression Analysis, Durham, NC)89. Standard TaqManTM Assays (Applied Biosystems/ThermoFisher Scientific, Foster City, CA) were used to assess the expression of 93 genes selected based on their selectivity and sensitivity to important hepatic receptors known to be modulated by environmental chemicals; importance in human hepatocyte functionality; and hepatotoxicity. […]

Structure (SMILES)	AC50	outcome
O=[N+]([O-])c1ccc(O)c([N+](=O)[O-])c1	12.6 µM (active)	–
O=C(Nc1ccc2[nH]ccc2c1)c1cc2cc(F)ccc2n1Cc1cccc(F)c1	39.5 µM (active)	–
CCC(=O)C(CC(C)N(C)C)(c1ccccc1)c1ccccc1 (configuration not stated)	–	inactive
NC(=O)O	–	inactive
ClCC(Cl)CCl	–	inactive
O=C1C2(Cl)C3(Cl)C4(Cl)C(Cl)(Cl)C5(Cl)C3(Cl)C1(Cl)C5(Cl)C24Cl (configuration not stated)	92.9 µM (active)	–
CCOP(=S)(OCC)Oc1nc(Cl)c(Cl)cc1Cl	–	inactive
C=C(C)C(=O)[O][Sn]([CH2]CCC)([CH2]CCC)[CH2]CCC	–	inactive
Oc1cccc2cccnc12	–	inactive
CC(C)(OO)c1ccccc1	–	inactive
COc1cc(-c2ccc(N)c(OC)c2)ccc1N	32.7 µM (active)	inactive
O=c1[nH]c(=O)[nH]c(=O)[nH]1	–	inactive
CCCCCCCCc1ccc(O)cc1	0.346 µM (active)	–
CN(C)N=O	–	inactive
O=C(O)C(Cl)(Cl)Cl	–	inactive
CCC(C)(C)c1ccc(O)c(C(C)(C)CC)c1	–	inactive

Structure (SMILES)	AC50	outcome
C[C@@H]1C[C@@H]([C@H](O)CC2CC(=O)NC(=O)C2)C(=O)[C@@H](C)C1	3.34 µM (active)	–
CCOP(=S)(OCC)SCSP(=S)(OCC)OCC	–	inactive
ClC1(Cl)C2(Cl)C3(Cl)C4(Cl)C(Cl)(Cl)C5(Cl)C3(Cl)C1(Cl)C5(Cl)C24Cl (configuration not stated)	–	inactive
CC(C)(C)c1cc(O)ccc1O	–	inactive
O=C(O)C(F)(F)C(F)(F)C(F)(F)C(F)(F)C(F)(F)C(F)(F)F	–	inactive
Cc1ccccc1N	–	inactive
CCN1CCC2(CC1)COc1cc3c(cc12)N(C(=O)c1ccc(-c2ccc(-c4nnc(C)o4)cc2C)cc1)CC3	30.8 µM (active)	–
O=C(O)C(F)(F)C(F)(F)C(F)(F)C(F)(F)C(F)(F)C(F)(F)C(F)(F)C(F)(F)C(F)(F)C(F)(F)F	–	inactive
CC(=O)[O][Hg][c]1ccccc1	3.75 µM (active)	–
CC12CC1(C)C(=O)N(c1cc(Cl)cc(Cl)c1)C2=O (configuration not stated)	–	inactive
C=CC(=O)OCCCCCC(C)C	–	inactive
C[C@]12CCC(=O)C[C@@H]1CC[C@@H]1[C@@H]2CC[C@]2(C)[C@@H](O)CC[C@@H]12	–	inactive
Cn1sc(Cl)cc1=O	–	inactive
CC(C)(c1ccccc1)c1ccc(O)c(C(C)(C)c2ccccc2)c1	–	inactive
CC(C)(C)CC(C)(C)c1ccc(O)cc1	–	inactive
